Results on 37 compounds are retold here after PubChem BioAssay (NCI).

The panel holds about 83,000 compounds, 20% with a hit somewhere; the sample as a whole holds those more often.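 Growth was measured after 48 h exposure to one concentration of compound in 96-well plates. Values under 10 count as active.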 Unmarked numbers belong to inactive results. Active and inactive are the calls of the source.

For this experiment, the system named is M14 melanoma. Description: NCI-60 one-dose screen, 48 h (100 = growth as untreated, 0 = no growth, -100 = all killed). Conditions: 10 µM unless noted.
Take `COc1ccc(/C=C(/C(=O)N2CCCCC2)c2cc(OC)c(OC)c(OC)c2)cc1`: the growth is -6.93% (active). On to `COc1ccc(OC)c(Cn2cc3c(c2)-c2oncc2CC3)c1`, for which the growth is 4.07% (active). The same measure for `COc1ccc(CN2C(=O)/C(=C\C(=O)c3ccc(OCCN4CCCCC4)cc3)c3ccccc32)cc1`: 72.1%; for `COc1ccc(/C=C2\SC(=O)N(Cc3cc(=O)oc4ccc(OC)cc34)C2=O)cc1`: 92.7%; for `O=c1oc2ccc3ccccc3c2cc1-c1ccnc2[nH]c(=S)[nH]c(=O)c12`: 105%. The same measure for `O=C(O)c1occ(Cl)c1Cl`: 114%; for `COc1ccc(Cn2cc3c(c2-c2ccccc2)CCc2cnoc2-3)cc1OC`: 30.5%. Under `CCCCN(CCCC)CC(O)CN(CC)CC` (configuration not stated) stands 95%; under `O=C(/C=C/c1c[nH]c2ccccc12)c1cc2ccccc2o1`, 84.2%; under `COc1ccc2sc(-n3nc4nc5n(c(=O)c4c3N)-c3ccccc3Sc3ccccc3-5)nc2c1`, 77.1%. Take `COc1ccc(-c2cn3ccnc3c(-c3ccc4ncn(C5CCCCC5)c4c3)n2)cc1`: the growth was 10.8%.

As to `CCOC(=O)C1=NN(c2ccccc2)C2=NC(=O)/C(=C\c3cn(-c4ccccc4)nc3-c3cc4ccccc4o3)C(=O)N12`, the growth is 101%. The same measure for `O=C(/C=C1\C(=O)N(Cc2ccc([N+](=O)[O-])cc2)c2ccccc21)c1ccc(OCCN2CCCCC2)cc1`: -59.4% (active); for `NNC(=S)N1N=C(c2cc3ccccc3o2)CC1c1c[nH]c2ccccc12` (configuration not stated): 52.1%; for `O=C(/C=C1\C(=O)N(Cc2ccccc2)c2ccccc21)c1ccc(OCCN2CCCCC2)cc1`: 37.9%. The same measure for `COc1ccc(CN2C(=O)/C(=C\C(=O)c3ccc(OCCN4CCCC4)cc3)c3ccccc32)cc1`: 79.6%. For the compound `C[C@@H](c1ccc2c(c1)[nH]c1ccc(Cl)cc12)c1nc2ccccc2[nH]1`, the growth is 111%. The same measure for `c1ccc(-c2cn3ccnc3c(-c3ccc4ncn(C5CCCCC5)c4c3)n2)cc1`: 61.8%. Regarding `C[C@@H](c1ccc2c(c1)[nH]c1ccc(Cl)cc12)c1nc2ccc(Cl)cc2[nH]1`, the growth was 100%. Under `COc1cc(CNC(=O)CCCC/C=C/C(C)C)ccc1OCc1nnc(Nc2ccccc2F)o1` stands 99.7%.

With `Cc1c(CN(C)C)cc(C(C)C)cc1C(C)C`, the growth is 108%.

As to `O=S(=O)(O)c1ccc2c(c1)Sc1cc(S(=O)(=O)O)ccc1O2`, the growth was 107%. Under `COc1ccc(Cn2cc3c(c2-c2ccccc2)CCc2cnoc2-3)cc1N` stands 18.2%; under `COc1ccc(/C=C(/C(=O)N2CCN(c3ccc(C)cc3)CC2)c2cc(OC)c(OC)c(OC)c2)cc1N`, 3.96% (active). In the case of `C=CCN(C)C`, the growth is 107%. Under `CCNc1nnc(COc2ccc(CNC(=O)CCCC/C=C/C(C)C)cc2OC)o1` stands 102%; under `COc1ccc2oc(=O)cc(CN3C(=O)S/C(=C\c4ccc(Cl)cc4)C3=O)c2c1`, 96.2%; under `COc1ccc(Cn2cc3c(c2-c2ccc(OC)cc2)CCc2cnoc2-3)cc1`, 1.32% (active).

With `COc1cc(Cn2ccc3c2-c2oncc2CC3)cc(OC)c1`, the growth was 12.7%.

Regarding `COc1cccc(Cn2cc3c(c2)-c2oncc2CC3)c1`, the growth is 12.5%.

For `COc1ccc(C2=C/C(=C\c3ccc(Cl)cc3)C(=O)NN2C(=S)NN)cc1`, the growth is 99.5%. Turning to `COc1ccc(Cn2cc3c(c2)-c2oncc2CC3)cc1OC`, the growth is 4.9% (active). On to `COc1ccccc1Nc1nnc(COc2ccc(CNC(=O)CCCC/C=C/C(C)C)cc2OC)o1`, for which the growth was 95.4%. With `N=c1c2c(=O)n3c(nc2nc2sc4ccc(Cl)cc4n12)-c1ccccc1Sc1ccccc1-3`, the growth is 21.6%. Under `COc1ccc(Cn2cc3c(c2-c2ccc(O)cc2)CCc2cnoc2-3)cc1` stands 9.96% (active). Under `COc1ccc(OC)c(Cn2cc3c(c2-c2ccccc2)CCc2cnoc2-3)c1` stands 50.7%; under `CCCCCCCCCCCCCCCCCC1=NCCN1CS(=O)(=O)O`, 34.6%.
